Screening results from PubChem BioAssay.
VP16 counter: Gal4-VP16 reporter inhibition counter-screen; Drosophila S2 Gal4-VP16 UAS-luciferase, luminescence, 20 h; Potency, µM (doses to about 53.6 µM), without a hit: at the top dose activity, negative = inhibition, actives largely listed as inhibitors; 310,000 tested, 3.5% active; AID 2546;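 note: Gal4-VP16 expression switched on by copper sulfate through the metallothionein promoter; nearly all actives have a fitted effect of over 50% in size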
RORg inh: inhibitors of mouse ROR gamma transcriptional activity; 310,000 tested, 5.4% active; Drosophila S2 Gal4-RORgamma UAS-luciferase reporter, 20 h; AID 2551; Potency, µM (top dose mostly 53.6 µM), for the others: at the highest dose activity change, negative = inhibition, actives largely listed as inhibitors; note: nearly all actives have a fitted effect of over 60% in size
Target sequence (P51450 whole entry, looked up, the tested form may be a part): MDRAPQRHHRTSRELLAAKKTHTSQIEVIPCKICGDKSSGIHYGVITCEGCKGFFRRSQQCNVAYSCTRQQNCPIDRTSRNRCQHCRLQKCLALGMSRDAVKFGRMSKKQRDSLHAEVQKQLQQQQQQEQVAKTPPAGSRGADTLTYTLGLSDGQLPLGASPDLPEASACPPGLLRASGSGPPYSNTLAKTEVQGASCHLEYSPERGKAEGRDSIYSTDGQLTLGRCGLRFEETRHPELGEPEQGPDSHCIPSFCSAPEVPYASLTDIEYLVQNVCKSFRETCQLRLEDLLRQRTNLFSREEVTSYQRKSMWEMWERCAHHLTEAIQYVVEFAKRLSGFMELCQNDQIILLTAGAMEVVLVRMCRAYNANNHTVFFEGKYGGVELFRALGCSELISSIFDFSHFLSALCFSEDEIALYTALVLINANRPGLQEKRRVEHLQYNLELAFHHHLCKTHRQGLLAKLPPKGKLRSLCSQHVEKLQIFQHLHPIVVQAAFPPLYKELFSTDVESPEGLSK
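Luminescence from a UAS-regulated Photinus luciferase reporter in stably transfected Drosophila Schneider cells is measured; decreased signal marks ROR gamma inhibition. Fusion expression is induced by 700 uM copper sulfate for 20 hr.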
ELG1 repair inh: blocks ELG1-dependent DNA repair in HEK293T cells | 330,000 tested, 2.3% active | HEK293T ELG1-luciferase reporter, luminescence, 16 h; DNA damage induced by 5-fluorouridine | AID 504467 | Potency, µM (series often up to 46.1 µM), without a hit: at the highest dose activity change, negative = inhibition, hits mostly inhibitors; note: nearly all actives have a fitted effect of over 55% in size
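Cells (2,000 per well) received 5-fluorouridine plus test compound or DMSO and were incubated 16 hr at 37 °C, 5% CO2. Luciferase activity was read by luminescence 30 min after ONE-Glo addition; signal suppression marked inhibition of damage-induced ELG1 function.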
TDP1 cell CPT: growth inhibition of DT40 Tdp1-/-;hTDP1 cells with camptothecin (screen for TDP1 inhibitors); 420,000 tested, 12% active; chicken DT40 Tdp1-/-;hTDP1 cells + 20 nM CPT, ATP luminescence, 48 h; Potency, µM (highest dose often 46.2 µM), inactives show at the top dose activity change, negative = growth inhibition, actives largely listed as inhibitors; note: nearly all actives have a fitted effect of over 55% in size
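Cell growth measured by CellTiter-Glo luminescence after a minimum 48 h, 37 C compound exposure with 20 nM CPT in Tdp1-knockout DT40 cells stably expressing hTDP1, seeded 400/well; qHTS titration format.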
12-LOX inh: blocks human arachidonate 12S-lipoxygenase. 580,000 tested, 1.1% active. purified 12hLO, xylenol orange hydroperoxide absorbance. Potency, µM (titrated, usually from 108 µM), without a hit: top-dose activity change, negative = inhibition, usual class: inhibitors
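Purified human 12hLO (150 nM final) in 25 mM Hepes, 0.01% Triton X-100, pH 7.0 was preincubated 15 min at room temperature with compound. Then 40 uM arachidonic acid was added, 30 min. Hydroperoxide was read by Fe-XO absorbance ratio 573/405 nm.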
DT40 TDP1 no CPT: qHTS for Inhibitors of human tyrosyl-DNA phosphodiesterase 1 (TDP1): qHTS in cells in absence of CPT. 420,000 tested, 15% active. Potency, µM (highest dose often 46.2 µM), for inactives: at the top dose activity change, negative = growth inhibition, hits mostly inhibitors. AID 686978, 2013. DT40 Tdp1-/- hTDP1 cells, no CPT, ATP luminescence, 48 h; note: nearly all actives have a fitted effect of over 55% in size
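DT40 Tdp1-/-;hTDP1 cells, no CPT (DMSO vehicle only), 400 cells/well; compounds pin-transferred; ≥48 hr, 37 °C; CellTiter-Glo 30 min RT dark, luminescence read.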
Numbers without * were called inactive; ? = inconclusive; . = no result shown; [ ] = remark or other dose. Sampled rows, rich in hits. Any-hit rate of the full collection: about 15%. Calls come from the whole dose curve; as a rule, active = well fitted curve in the direction sought with a large enough effect; inconclusive = small, poorly fitted or top-dose-only effect, or another doubt; inactive = no such curve, though single readings can be large; an effect the other way counts as inactive or inconclusive. % is set by controls: 0 for no effect and ±100 for the full control effect; potency is the fitted concentration of half-maximal effect.

SMILES	VP16 counter	RORg inh	ELG1 repair inh	TDP1 cell CPT	12-LOX inh	DT40 TDP1 no CPT
CCCc1nc(C(=O)N2CCCCC2C(=O)OCC)cs1 (stereo not drawn)	.	.	.	.	19.9%	.
N#Cc1cccc(C(=O)C(C#N)C(=O)Nc2cccc(C(F)(F)F)c2)c1 (stereo not drawn)	.	.	.	.	24.2%	.
CCc1ccc([C@@H]2CC=C(C(=O)O)[C@H](c3ccc(F)cc3)N2S(=O)(=O)c2ccc(C)cc2)cc1	.	.	15.1%	-21.8%	?	-28.5%
CCOC(=O)C1(Cc2ccc(Cl)cc2)CCN(C(=O)c2cnc(C)cn2)CC1	0.4%	12.3%	-0.6%	?	-2.7%	23.1µM*
CCc1c(C)sc2c1CCN(C(=O)Nc1cc(Cl)c(OC)cc1OC)C2c1ccccc1 (stereo not drawn)	.	.	.	?	-16.9%	25.9µM*
O=C(COc1ccc(F)cc1)Nc1cccc2cccnc12	.	.	.	.	4.2%	.
Cc1ccc(-c2cnc(SCC(=O)Nc3ccc(F)c(C)c3)o2)cc1C	.	.	.	.	-26.4%	.
CCn1c(=O)c(C(=O)Nc2ncccc2O)c(O)c2ccccc21	-3.4%	-32.7%	?	13.2%	3.9%	-2.0%
O=C(CSc1nnc(-c2cccc(F)c2)o1)Nc1nncs1	?	12.6µM*	?	1.4%	6.1%	0.8%
COc1cc(NCc2ccccc2)c2ncn(Cc3ccccc3)c2c1	.	.	-20.0%	?	-10.5%	?
O=C(Cc1ccccc1)NC1CCN(C(=O)c2ccc([N+](=O)[O-])cc2)CC1	16.2%	30.2%	-2.1%	-1.9%	-6.1%	-13.3%
COCC(=O)N(Cc1ccc(OC)cc1)Cc1nc2ccccc2c(=O)[nH]1	.	29.4%[0.365 µM]	-0.2%	-1.5%	-1.2%	-2.6%
Clc1ccccc1CSc1nnc2c3ccccc3n(CCc3ccccc3)c2n1	.	.	.	.	-2.9%	.
CCOc1ccc(-c2nnc(SCC(=O)N(CC)c3cccc(C)c3)o2)cc1	.	.	.	20.6µM*	-22.2%	10.3µM*
Cc1nc(-c2ccccc2Cl)sc1C(=O)N[C@@H](C)C(=O)O	.	.	.	.	2.0%	.
COc1ccccc1Cn1cc(C(=O)c2ccc(C)cc2)c(=O)c2cc3c(cc21)OCCO3	.	.	.	14.6µM*	2.2%	20.6µM*
CC(C)C[C@H]1CNC(=S)N1C[C@H]1CCCN1C[C@H](Cc1ccc(O)cc1)N1C[C@H](CC(C)C)N(CC2CCCCCC2)C1=S	.	.	.	16.4µM*	-10.9%	20.6µM*
C[S+](=O)([O-])N1CC2(Cc3ccccc31)CN([S+](=O)([O-])c1cccs1)C2	.	.	.	.	2.0%	.
COc1ccccc1/C=C/c1nc(S(=O)(=O)c2ccccc2)c(NCCN(C)C)o1	-2.2%	16.5%	-4.0%	?	?	20.6µM*
COc1ccc2c(c1)c(C(=O)N/N=C/c1cccc(O)c1)c(C)n2C	-7.5%	1.0%	-20.2%	18.4µM*	-5.4%	10.3µM*
COc1ccc(OC)c(C(O)Cn2ccn3nc(-c4ccc(C(C)C)cc4)cc3c2=O)c1 (stereo not drawn)	.	.	.	.	15.2%	.
O=C(CNC(=O)Cc1ccccc1)NCC(=O)N1CCN(C(c2ccccc2)c2ccccc2)CC1	.	.	-27.0%	-16.1%	12.9%	?
Cc1ccc(NC(=O)Cn2c(=O)oc3cc(S(=O)(=O)N4CCC(C)CC4)ccc32)cc1C	20µM*	2.9%	?	14.6µM*	13.0%[57.4 µM]	?
CCN(c1ccccc1)S(=O)(=O)c1ccc(C(=O)Nc2nnc(C3CC3)o2)cc1	0.562µM*	0.251µM*	10.3µM*	20.6µM*	-3.7%	18.4µM*
O=c1cc(CSc2ccccc2)[nH]c2ccc(F)cc12	.	.	.	11.6µM*	-17.3%	16.4µM*
Cc1ccc2nc(-c3ccco3)c(CC3CCCCC3)n2c1	.	.	.	13µM*	.	10.3µM*
COC(=O)c1ccc(CN(C)Cc2cccs2)cc1	.	.	.	.	12.4%	.
CCCN(CC(=O)NC(=O)Nc1ccc(C)c(C)c1)Cc1nnc(-c2cccs2)o1	.	.	.	.	2.5%	.
